High-throughput results deposited in PubChem by National Center for Advancing Translational Sciences (NCATS).
In the library only some 10% were active in any assay of this set; here they are far more common.
JMJD2A Tudor: qHTS Assay for Inhibitors of JMJD2A-Tudor Domain | Lysine-specific demethylase 4A (Homo sapiens), O75164 | AlphaScreen JMJD2A-Tudor / H3K4me3 peptide binding | Potency, µM (series often up to 114 µM), hits mostly inhibitors | 390,000 compounds, 4.4% hits; further: nearly all actives have a fitted effect of over 50% in size
BAZ2B inh: qHTS Assay for Inhibitors of BAZ2B; Potency, µM (highest dose often 114 µM), hits mostly inhibitors; Bromodomain adjacent to zinc finger domain protein 2B (Homo sapiens), Q9UIF8; 360,000 compounds, 4.4% hits; AlphaScreen BAZ2B-H3K14Ac peptide displacement; further: nearly all actives have a fitted effect of over 60% in size
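Complex of BAZ2B and biotin-H3K14Ac (50 nM apiece) forms over 30 min at RT, then faces library compounds up to 110 uM for another 30 min; AlphaScreen beads added, 20 min dark incubation, luminescence read.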
HP1b chromo inh: HTS for Inhibitors of HP1-beta Chromodomain Interactions with Methylated Histone Tails; Chromobox protein homolog 1 (Homo sapiens), P83916; AlphaScreen HP1-beta / biotin-H3K9me3 peptide binding; Potency, µM (top dose mostly 114 µM), actives largely listed as inhibitors; 390,000 compounds, 0.56% hits; AID 540317, 2011; further: nearly all actives have a fitted effect of over 70% in size
Target sequence (P83916 whole entry, looked up): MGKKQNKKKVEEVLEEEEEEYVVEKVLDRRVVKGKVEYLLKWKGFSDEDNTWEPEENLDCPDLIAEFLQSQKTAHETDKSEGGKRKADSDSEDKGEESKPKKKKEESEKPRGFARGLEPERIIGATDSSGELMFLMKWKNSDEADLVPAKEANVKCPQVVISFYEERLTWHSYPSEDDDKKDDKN
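Compound inhibition of the preformed complex between 50 nM HP1-beta and 50 nM biotinylated H3K9me3 peptide was read by AlphaScreen. Buffer was PBS pH 7.4 with 0.01% Tween-20. Incubations ran 30 min at room temperature, with 10 ug/mL donor/acceptor beads.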
G9a block: qHTS Assay for Inhibitors of Histone Lysine Methyltransferase G9a; Histone-lysine N-methyltransferase EHMT2 (Homo sapiens), Q96KQ7; 350,000 compounds, 8.8% hits; Potency, µM (titrated, usually from 102 µM), hits mostly inhibitors; G9a H3K9 monomethylation, AlphaScreen, 2 h; further: nearly all actives have a fitted effect of over 75% in size
Target sequence (Q96KQ7 913-1193 limits assumed): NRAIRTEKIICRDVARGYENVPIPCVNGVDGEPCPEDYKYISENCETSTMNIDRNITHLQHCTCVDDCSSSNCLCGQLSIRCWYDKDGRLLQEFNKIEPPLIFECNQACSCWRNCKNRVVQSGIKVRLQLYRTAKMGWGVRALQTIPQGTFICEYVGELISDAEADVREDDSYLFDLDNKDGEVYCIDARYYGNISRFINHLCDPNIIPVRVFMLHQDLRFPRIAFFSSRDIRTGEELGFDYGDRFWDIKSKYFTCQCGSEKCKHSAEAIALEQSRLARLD
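Chemiluminescent proximity detection of H3K9 monomethylation, read after 10 min bead incubation in the dark. Reaction: 20 nM G9a, 500 nM biotin-H3K9 peptide, 20 uM SAM cofactor, 2 h, room temperature, following 15 min enzyme-compound preincubation.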
CtBP-E1A blk: qHTS Assay for Inhibitors of the CtBP/E1A Interaction; 340,000 compounds, 0.49% hits; AlphaScreen GST-E1A/His-CtBP binding, 1536-well; stronger effect = lower value; AID 651724, 2012; activity change, % (concentration not given with the values); in the data active means activity change below about -65%; inconclusive means mostly about -30% to -63%
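GST-E1A and His-tagged CtBP (125 nM each as 5X stock) were preincubated with pin-transferred compound for 2 h at 37 °C in the dark, then glutathione donor and nickel acceptor beads were added for 1 h before AlphaScreen reading.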
Six1-Eya2 blk: qHTS Assay for Inhibitors of the Six1/Eya2 Interaction. AlphaScreen GST-Six1/His-Eya2 binding, biochemical; stronger effect = lower value. activity change, % (concentration not given with the values). AID 651725, 2012. 360,000 compounds, 0.56% hits; in the data active means activity change below about -65%; inconclusive means mostly about -30% to -63%
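Six1/Eya2 binding was read as AlphaScreen signal after compounds were pinned into GST-Six1 plus His-tagged Eya2 (5X stock 250/500 nM) in pH 8.0 Tris/NaCl/TCEP buffer, beads added, then incubated 1 h, 37 C, dark.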
Each line names hits and unclear results; the compound was inactive in the other large screens. Unless noted, the call rests on the fitted dose curve; in most records, active means well fitted inhibition curve with a large enough effect; inconclusive means small, poorly fitted or top-dose-only effect; inactive means no such curve, though single readings can be large or run the other way.

Cc1nc(-c2ccc(F)cc2)sc1CCNC(=O)Cc1ccc(F)cc1	none (no result: CtBP-E1A blk, Six1-Eya2 blk)
CC(C)N(C1=N/C(=C\c2ccco2)C(=O)N1c1ccccc1)C(C)C	G9a block inconclusive
Cc1ccc(CN2C(=O)N/C(=C\c3ccc(N4CCOCC4)cc3)C2=O)cc1	none
Cc1cc(NC(=O)CN2CCN(c3ncccn3)CC2)no1	JMJD2A Tudor 20µM, BAZ2B inh 56.2µM, HP1b chromo inh inconclusive, G9a block 8.91µM
Nc1nc2n(n1)C(=O)CC(c1ccccc1[N+](=O)[O-])N2 (stereo not drawn)	none (no result: CtBP-E1A blk)
CCN(Cc1ccccc1)C(c1cc2ccc(C)cc2[nH]c1=O)c1nnnn1CCOC (stereo not drawn)	G9a block 35µM
O=C(CSc1nc2cc(Cl)c(Cl)cc2[nH]1)c1ccc2c(c1)OCO2	G9a block 11.2µM
O=C1CCc2cccc(O)c2N1	JMJD2A Tudor 79µM (no result: BAZ2B inh, G9a block)
COc1ccc(OCC#CCNC(C)(C)C)cc1	JMJD2A Tudor 40µM, BAZ2B inh 56µM, HP1b chromo inh inconclusive, G9a block 7.9µM
CC(=O)c1c(C(C)=O)c(C)n(-c2ccc(C(=O)O)cc2)c1C	none
COc1ccc(NC(=O)CNCc2ccc(Cl)cc2)cc1S(=O)(=O)N1CCOCC1	JMJD2A Tudor 3.5µM, HP1b chromo inh inconclusive (no result: BAZ2B inh, G9a block)
O=C(CN(Cc1ccccc1)S(=O)(=O)c1ccc2c(c1)OCCO2)N/N=C/c1cccc(Br)c1	none
CC(=O)C1=C(NC(=O)c2ccc(C(F)(F)F)cc2)C[C@@H]2[C@H]1C2(C)C	none
COc1ccc(N(CC(=O)NCc2ccccc2Cl)S(=O)(=O)c2c(C)nn(C)c2C)cc1	none (no result: BAZ2B inh, CtBP-E1A blk, Six1-Eya2 blk)
O=C(NNC(=O)c1cc(O)c(O)c(O)c1)NC1CCCCC1	JMJD2A Tudor 10µM, BAZ2B inh 56µM, G9a block 1.6µM
Cc1cc(O)c(C(c2ccccc2)N2CCC(C)CC2)c(=O)n1Cc1ccco1 (stereo not drawn)	G9a block inconclusive (no result: CtBP-E1A blk, Six1-Eya2 blk)
CC1CCC2C(C1)c1sc(=O)[nH]c1SC2(C)C (stereo not drawn)	JMJD2A Tudor inconclusive, BAZ2B inh inconclusive, G9a block 50µM
COC(=O)c1sccc1S(=O)(=O)N(CC(=O)NCc1ccc(F)cc1)c1ccc(C)c(C)c1	none (no result: CtBP-E1A blk, Six1-Eya2 blk)
Cc1cc(=O)oc2c(CN3CC(C)OC(C)C3)c(O)c(Cl)cc12 (stereo not drawn)	JMJD2A Tudor 79µM, BAZ2B inh inconclusive, HP1b chromo inh inconclusive, G9a block inconclusive
CCOC(=O)c1c(C)[n+]([O-])c2ccc3c(non3O)c12	BAZ2B inh inconclusive, G9a block inconclusive
CCC(Sc1nc2ccncc2[nH]1)C(=O)Nc1ccc(F)cc1 (stereo not drawn)	none (no result: CtBP-E1A blk, Six1-Eya2 blk)
Cc1nc2ccccc2c2oc(C(=O)N3CCN(C4CCCCC4)CC3)cc12	none
O=C(O)CCn1c(SCc2cccc3ccccc23)nc2ccccc21	G9a block 14.1µM
COc1ccccc1CNC(=O)c1cnn(-c2ccc(F)cc2F)c1C1CCN(C(=O)OC(C)(C)C)CC1	none (no result: CtBP-E1A blk, Six1-Eya2 blk)
O=C(O[C@H]1CN2CCC1CC2)N1CCc2ccccc2[C@@H]1c1ccccc1	none (no result: JMJD2A Tudor, BAZ2B inh, HP1b chromo inh, CtBP-E1A blk, Six1-Eya2 blk)
Cc1ccc(Nc2nc(N3CCOCC3)nc(N3CCOCC3)n2)cc1	none (no result: G9a block)
CC(C)C/C=C1\CCc2c([nH]c3ccccc23)C1=O	none
O=C1CC(c2ccccc2)Sc2ccccc2N1 (stereo not drawn)	G9a block 45µM
CCCCn1cnc2c(=S)nc(N)[nH]c21	JMJD2A Tudor 11µM, BAZ2B inh inconclusive, G9a block 6.3µM
